In PubChem BioAssay (Tox21):
Results filed as inconclusive are left out. Active and inactive are the calls of the source. Unless noted, calls come from the whole dose curve; as a rule, active = well fitted curve in the direction sought with a large enough effect in the repeat runs; inconclusive = weak or mixed curves; inactive = no such curve, though single readings can be large; an effect the other way counts as inactive or inconclusive.

Columns and labels:
[1] = qHTS assay to test for compound auto fluorescence at 535 nm (green) in HEK293 cells (AID 720680)
[2] = qHTS assay to test for compound auto fluorescence at 460 nm (blue) in HEK293 cell free culture (AID 720681)
In short: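 Test compounds were pinned into cell-free culture medium (DMEM with 10% FBS) and fluorescence was read directly at Ex/Em 405/460 nm. Signals were expressed as fluorescence equivalents of triamterene, with DMSO vehicle as control.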

[3] = qHTS assay to test for compound auto fluorescence at 535 nm (green) in HEK293 cell free culture (AID 720682)
In short: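 Steps: dispense DMEM/10% FBS into empty wells; pin in compound or DMSO; measure fluorescence at 485/535 nm. Values are fluorescein equivalents.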

[4] = qHTS assay to test for compound auto fluorescence at 590 nm (red) in HEK293 cell free culture (AID 720683)
In short: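 Tox21 10K library compounds were pinned into cell-free DMEM with 10% FBS and fluorescence was read at excitation 540 nm. Activity is expressed as Rose Bengal sodium equivalency.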

[5] = qHTS assay to test for compound auto fluorescence at 590 nm (red) in HepG2 cell free culture (AID 720684)
In short: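 Red fluorescence (540 nm excitation, 590 nm emission) was measured after compound transfer into cell-free MEM supplemented with 10% FBS. Values are equivalencies against Rose Bengal sodium.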

[6] = qHTS assay to test for compound auto fluorescence at 460 nm (blue) in HepG2 cell free culture (AID 720685)
In short: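 Compound (23 nL) or DMSO pinned into cell-free MEM with 10% FBS; blue fluorescence read at 405/460 nm excitation/emission, expressed as auto-fluorescence equivalency to triamterene.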

[7] = qHTS assay to test for compound auto fluorescence at 535 nm (green) in HepG2 cell free culture (AID 720686)
[8] = qHTS assay to test for compound auto fluorescence at 460 nm (blue) in HepG2 cells (AID 720687)
In short: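 Cells (2,000/well in MEM with 10% FBS) attached overnight at 37 C, then were exposed to compound or DMSO for 1 hr at 37 C, 5% CO2. Fluorescence read at Ex/Em 405/460 nm, expressed as triamterene-equivalent signal.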

[9] = biological target: Glucocorticoid receptor (Homo sapiens) (UniProt P04150); assay: qHTS assay to identify small molecule agonists of the glucocorticoid receptor (GR) signaling pathway (AID 720691; active = well fitted activation curve with a large enough effect in the signal ratio in the repeat runs, not every such curve was filed as active; the % refers to the signal ratio)
Glucocorticoid receptor (Homo sapiens), sequence (P04150 whole entry, looked up): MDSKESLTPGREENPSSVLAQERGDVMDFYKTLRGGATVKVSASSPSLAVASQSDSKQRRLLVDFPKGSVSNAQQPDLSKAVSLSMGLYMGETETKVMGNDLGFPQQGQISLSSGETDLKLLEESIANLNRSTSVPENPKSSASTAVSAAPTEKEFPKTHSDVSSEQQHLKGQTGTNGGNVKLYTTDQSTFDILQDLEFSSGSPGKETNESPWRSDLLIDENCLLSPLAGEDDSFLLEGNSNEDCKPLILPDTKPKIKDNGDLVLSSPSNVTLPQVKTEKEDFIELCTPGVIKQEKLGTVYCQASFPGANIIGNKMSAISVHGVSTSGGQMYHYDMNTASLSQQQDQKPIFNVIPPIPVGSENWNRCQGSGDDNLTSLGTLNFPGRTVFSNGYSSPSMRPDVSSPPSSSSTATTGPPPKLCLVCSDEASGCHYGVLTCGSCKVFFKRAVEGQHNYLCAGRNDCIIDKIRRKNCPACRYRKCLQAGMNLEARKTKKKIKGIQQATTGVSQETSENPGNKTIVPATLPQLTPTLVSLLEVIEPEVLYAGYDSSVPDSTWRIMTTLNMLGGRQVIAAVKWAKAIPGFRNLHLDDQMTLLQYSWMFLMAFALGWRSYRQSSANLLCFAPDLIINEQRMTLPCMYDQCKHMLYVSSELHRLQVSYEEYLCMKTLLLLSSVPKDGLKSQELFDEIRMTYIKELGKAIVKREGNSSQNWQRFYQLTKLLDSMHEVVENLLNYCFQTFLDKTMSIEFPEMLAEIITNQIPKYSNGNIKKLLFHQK
In short: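 Agonist mode in a HeLa line carrying a GRE-controlled beta-lactamase reporter. Compounds act for 18 h at 37 C before a 2 h room-temperature FRET substrate step and fluorescence reading.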

[10] = biological target: Glucocorticoid receptor (Homo sapiens) (UniProt P04150); assay: qHTS assay to identify small molecule antagonists of the glucocorticoid receptor (GR) signaling pathway (AID 720692; active = well fitted inhibition curve with a large enough effect in the signal ratio in the repeat runs, not every such curve was filed as active; the % refers to the signal ratio)
In short: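 Cells plated, rested 4 h at 37 C/5% CO2; compounds in DMSO pin-transferred; dexamethasone added to 5 nM final; 18 h at 37 C; B/G FRET substrate added, 2 h room temperature; fluorescence measured.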

[11] = qHTS assay for identifying genotoxic compounds that show differential cytotoxicity against isogenic chicken DT40 cell lines with known DNA damage response pathways - wild type cell line (AID 743012); note: nearly all actives have a fitted effect of over 60% in size
In short: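 Cells (DT40 wild type, 300/well) are treated with DMSO-dissolved compounds after a ~0.5 h pre-incubation and kept 40 h at 37 C/5% CO2. Viability is then measured by CellTiter-Glo luminescence following 30 min at room temperature.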

[12] = qHTS assay for identifying genotoxic compounds that show differential cytotoxicity against isogenic chicken DT40 cell lines with known DNA damage response pathways - Rev3 mutant cell line (AID 743014); note: nearly all actives have a fitted effect of over 55% in size
[13] = qHTS assay for identifying genotoxic compounds that show differential cytotoxicity against isogenic chicken DT40 cell lines with known DNA damage response pathways - Rad54/Ku70 mutant cell line (AID 743015); note: nearly all actives have a fitted effect of over 60% in size
[14] = qHTS assay to identify small molecule antagonists of the androgen receptor (AR) signaling pathway - cell viability counter screen (AID 743033; note: nearly all actives have a fitted effect of over 45% in size)
[15] = biological target: Androgen receptor (Homo sapiens) (UniProt P10275); assay: qHTS assay to identify small molecule antagonists of the androgen receptor (AR) signaling pathway (AID 743035; active = well fitted inhibition curve with a large enough effect in the signal ratio in the repeat runs, not every such curve was filed as active; the % refers to the signal ratio)
Androgen receptor (Homo sapiens), sequence (P10275 whole entry, looked up): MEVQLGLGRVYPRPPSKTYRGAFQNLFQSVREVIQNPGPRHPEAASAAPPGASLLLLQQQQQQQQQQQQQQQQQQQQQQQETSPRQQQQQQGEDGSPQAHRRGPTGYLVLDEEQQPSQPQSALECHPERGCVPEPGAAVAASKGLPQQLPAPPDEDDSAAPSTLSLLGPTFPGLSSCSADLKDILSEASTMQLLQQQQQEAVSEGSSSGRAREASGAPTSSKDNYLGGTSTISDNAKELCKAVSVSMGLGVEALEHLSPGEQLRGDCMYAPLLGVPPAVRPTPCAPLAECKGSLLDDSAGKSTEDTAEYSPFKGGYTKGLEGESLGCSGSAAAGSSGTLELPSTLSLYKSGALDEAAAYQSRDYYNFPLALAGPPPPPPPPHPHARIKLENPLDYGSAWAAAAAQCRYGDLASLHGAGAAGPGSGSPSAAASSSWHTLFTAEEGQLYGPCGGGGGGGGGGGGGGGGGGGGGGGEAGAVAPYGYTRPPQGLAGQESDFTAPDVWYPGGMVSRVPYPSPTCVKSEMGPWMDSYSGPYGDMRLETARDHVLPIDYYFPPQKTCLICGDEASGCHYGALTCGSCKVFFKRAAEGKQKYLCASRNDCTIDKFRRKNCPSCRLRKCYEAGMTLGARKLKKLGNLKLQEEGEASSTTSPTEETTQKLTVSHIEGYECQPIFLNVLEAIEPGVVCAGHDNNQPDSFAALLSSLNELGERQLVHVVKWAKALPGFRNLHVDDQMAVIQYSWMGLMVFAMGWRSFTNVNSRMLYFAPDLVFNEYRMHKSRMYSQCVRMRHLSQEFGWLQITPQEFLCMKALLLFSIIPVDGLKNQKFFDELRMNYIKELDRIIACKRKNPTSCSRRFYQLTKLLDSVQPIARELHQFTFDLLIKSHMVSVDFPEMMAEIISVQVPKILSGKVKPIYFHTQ
In short: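 Antagonism is scored as loss of R1881-driven beta-lactamase reporter expression in HEK293 cells carrying the reporter under a UAS element, after 16 h co-treatment at 37C and a 2 h room-temperature FRET substrate read.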

[16] = biological target: Androgen receptor (Homo sapiens) (UniProt P10275); assay: qHTS assay to identify small molecule agonists of the androgen receptor (AR) signaling pathway (AID 743036; active = well fitted activation curve with a large enough effect in the signal ratio in the repeat runs, with a control signal flat, not every such curve was filed as active; the % refers to the signal ratio)
In short: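 Reporter line: GeneBLAzer AR-UAS-bla-GripTite (HEK293). Steps: plate cells, 4 h rest, add compounds, 16 h at 37C, add LiveBLAzer B/G substrate, 2 h at RT, read fluorescence.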

[17] = biological target: Androgen receptor (Homo sapiens) (UniProt P10275); assay: qHTS assay to identify small molecule agonists of the androgen receptor (AR) signaling pathway using the MDA cell line (AID 743040; note: nearly all actives have a fitted effect of over 20% in size; note: potency is the fitted concentration of half-maximal effect)
In short: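 MDA-kb2 breast carcinoma cells stably carrying an MMTV-driven luciferase reporter (AR- and GR-responsive) were seeded and held 5 h at 37C, 0% CO2, then exposed to compounds in DMSO for 16 h. Luminescence was read 30 min after ONE-Glo addition.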

[18] = qHTS assay to identify small molecule antagonists of the androgen receptor (AR) signaling pathway using the MDA cell line - cell viability counter screen (AID 743041; note: nearly all actives have a fitted effect of over 45% in size)
In short: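 MDA-kb2 AR-luc human breast carcinoma cells (MMTV-luciferase, AR/GR responsive) were treated with compounds plus R1881 agonist for 16 h at 37 °C. Viability was read as CellTiter-Fluor fluorescence in the same wells as the reporter assay.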

[19] = biological target: Androgen receptor (Homo sapiens) (UniProt P10275); assay: qHTS assay to identify small molecule antagonists of the androgen receptor (AR) signaling pathway using the MDA cell line (AID 743042; note: nearly all actives have a fitted effect of over 55% in size)
In short: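 MDA-kb2 cells (human breast carcinoma, stably carrying an MMTV-luciferase reporter responsive to AR and GR) were plated at 3,000 cells/well and preincubated 5 hr at 37C, then given compound plus R1881 agonist for 16 h. ONE-Glo luminescence was read.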

[20] = qHTS assay to identify small molecule antagonists of the glucocorticoid receptor (GR) signaling pathway - cell viability counter screen (AID 720693); note: nearly all actives have a fitted effect of over 55% in size

Measured: Potency

C/C=C(\C)C(C)=O
not listed: [20]
inactive: all other assays above

CCOC(=O)CC1(C)OCC(C)O1 (centres undefined)
not listed: [9] | [10] | [15] | [16] | [17] | [19]
inactive: all other assays above

CCC/C=C(\C=O)CC
not listed: [10] | [12] | [15] | [16] | [17] | [19]
inactive: all other assays above

ONc1ccccc1
not listed: [11] | [12] | [15] | [16] | [17] | [19] | [20]
inactive: all other assays above

CCCCCC(C)O (centres undefined)
not listed: [12] | [15] | [16] | [17] | [19] | [20]
inactive: all other assays above

CC(Oc1cc(Cl)ccc1Cl)C(=O)O (centres undefined)
not listed: [10] | [13] | [16]
inactive: all other assays above

CCCCCc1cccc(=O)o1
not listed: [9] | [10] | [15] | [16] | [17] | [19]
inactive: all other assays above

CCCc1ccc(O)cc1
not listed: [10] | [15] | [16] | [17] | [19]
inactive: all other assays above

N[C@@H](CSCCCO)C(=O)O
active: [17] 33.5 µM
not listed: [9]
inactive: all other assays above
